# Laboratory results published in publication PMC4336329 (PLoS ONE, 2015).
# In all, about 310,000 compounds went through this assay and about 14,000 (4.5%) showed an effect of 50% or more. Effects have a minus sign here. The list comes from a sample in which strong results are over-represented; it also holds similar structures and randomly drawn compounds.
# Biological target: human ether-à-go-go-related gene (hERG) potassium channel (human, UniProt Q12809)
# Experiment: primary screen, population patch clamp on CHO cells stably expressing hERG; higher = less effect of the substance
# 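Further: peak tail current of the secondary pulse compared with the same well before compound.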
# Chain of human ether-à-go-go-related gene (hERG) potassium channel (Q12809 whole entry, looked up): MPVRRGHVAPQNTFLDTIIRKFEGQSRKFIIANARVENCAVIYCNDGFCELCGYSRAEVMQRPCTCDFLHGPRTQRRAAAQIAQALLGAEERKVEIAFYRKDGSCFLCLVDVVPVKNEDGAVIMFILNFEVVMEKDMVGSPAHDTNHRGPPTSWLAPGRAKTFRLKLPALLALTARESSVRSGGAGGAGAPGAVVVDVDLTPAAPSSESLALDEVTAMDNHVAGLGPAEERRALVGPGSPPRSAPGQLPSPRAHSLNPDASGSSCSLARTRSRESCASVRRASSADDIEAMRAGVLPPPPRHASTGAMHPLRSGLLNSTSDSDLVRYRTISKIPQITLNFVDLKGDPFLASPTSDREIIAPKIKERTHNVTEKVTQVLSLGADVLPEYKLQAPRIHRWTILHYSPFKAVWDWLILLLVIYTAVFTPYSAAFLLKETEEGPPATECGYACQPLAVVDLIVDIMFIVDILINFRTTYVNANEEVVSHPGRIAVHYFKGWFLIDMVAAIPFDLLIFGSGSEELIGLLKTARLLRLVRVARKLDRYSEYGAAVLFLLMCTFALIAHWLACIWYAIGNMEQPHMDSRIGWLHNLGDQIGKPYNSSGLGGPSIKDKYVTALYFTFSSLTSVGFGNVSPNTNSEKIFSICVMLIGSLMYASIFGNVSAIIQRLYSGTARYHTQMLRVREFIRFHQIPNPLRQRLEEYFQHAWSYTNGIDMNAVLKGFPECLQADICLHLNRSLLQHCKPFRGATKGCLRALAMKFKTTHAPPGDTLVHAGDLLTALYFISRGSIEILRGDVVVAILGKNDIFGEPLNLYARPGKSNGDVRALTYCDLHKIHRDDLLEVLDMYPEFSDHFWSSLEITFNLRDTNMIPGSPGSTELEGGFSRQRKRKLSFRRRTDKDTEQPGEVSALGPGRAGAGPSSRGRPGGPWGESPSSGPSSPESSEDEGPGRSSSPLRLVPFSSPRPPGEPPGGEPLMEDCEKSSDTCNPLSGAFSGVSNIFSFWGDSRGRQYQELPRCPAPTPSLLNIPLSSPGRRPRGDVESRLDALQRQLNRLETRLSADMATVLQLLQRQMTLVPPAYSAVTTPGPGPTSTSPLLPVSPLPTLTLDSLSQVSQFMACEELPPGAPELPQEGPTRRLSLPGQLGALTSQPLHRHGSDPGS
row,Structure (SMILES),"hERG current change (%, negative = inhibition) at 10uM [%]"
1,Cc1ccc(NC(=S)N(CCN(C)C)Cc2cccs2)cc1C,-46.7
2,O=C(Cc1ccccc1[N+](=O)[O-])NCc1ccncc1,6.57
3,CC(=O)NC(=C(Cl)Cl)S(=O)(=O)c1ccccc1,23.9
4,Clc1ccc(OCc2nnc(SCc3nc4ccccc4[nH]3)n2Cc2ccco2)cc1,-36
5,CCOC(=O)c1cc(S(=O)(=O)N2CCc3ccccc32)cn1C,-0.504
6,CCOC(=O)c1ccc(NC(=S)N(CCN2CCCCCC2)Cc2cccs2)cc1,-11.6
7,CCOc1ccc(Cl)cc1CNCCCSc1nc(C)cc(C)n1.Cl,-59.6
8,CCCn1c(SCC(=O)Nc2sc(C)c(C)c2C#N)nnc1C(C)C,-9.76
9,COc1cc2nc(SCc3ccc(F)cc3)n(Cc3cccs3)c(=N)c2cc1OC,0.564
10,COCC(=O)OC/C(O)=C(\C#N)c1nc2ccccc2[nH]1,11
11,COc1ccc(S(=O)(=O)N2CCC(C(=O)N3CCc4ccccc4C3)CC2)cc1OC,-27.4
12,O=C(CCCn1c(=S)[nH]c2ccsc2c1=O)NCc1ccco1,18.8
13,CC(=O)NS(=O)(=O)c1ccccc1,9.31
14,Cc1noc(C)c1C(=O)Nc1ccc(-c2nnc3n2CCCCC3)cc1,5.46
15,Cc1ccc(C(=S)N2CCN(Cc3ccccc3)CC2)cc1,-42.9
16,O=C(NCc1ccccc1)C1CCCN(S(=O)(=O)c2cccc3nonc23)C1 (stereo not shown),9.65
17,COc1cc(C=O)ccc1OCCCOc1ccc([N+](=O)[O-])cc1,-10.8
18,C/C(=N\OCC(=O)OC(C)C(=O)Nc1ccc(C(N)=O)cc1)c1ccc2c(c1)OCO2 (stereo not shown),9.34
19,Br.CCn1c(=N)n(CC(=O)c2ccc(Cl)c(Cl)c2)c2ccccc21,-51.4
20,Cc1ccccc1C(=O)Nc1ccc(C(=O)N/N=C/c2ccc(O)c(Br)c2)cc1,-2.99
21,CCOC(=O)c1cccc(P(=O)(C(C)(C)C)C(C)(C)C)c1,17.1
22,CCN(CC(=O)Nc1cccc(OC)c1)CC(=O)Nc1ccc(C)cc1Cl,-10.4

row,Structure (SMILES),"hERG current change (%, negative = inhibition) at 10uM [%]"
1,Cl.O=C(c1ccco1)N1CCN(CCOc2ccc(F)cc2)CC1,-47.4
2,COc1ccccc1C(CNC(=O)c1cccc(S(=O)(=O)Nc2ccc(C)cc2)c1)N(C)C (stereo not shown),-8.39
3,Cc1ccc(C)c(S(=O)(=O)N/N=C/c2cccnc2)c1,7.65
4,O=[N+]([O-])c1ccc(CN2CCOCCOCCN(Cc3ccc([N+](=O)[O-])cc3)CCOCC2)cc1,-77.8
5,Cc1ccc(S(=O)(=O)N/N=C\c2ccc(Cl)c([N+](=O)[O-])c2)cc1,18.4
6,CC(C)=C1C2CCC1C1C(=O)N(c3ccc(C)c(C)c3)C(=O)C21 (stereo not shown),3.55
7,CCN(CC)S(=O)(=O)c1cccc(-c2n[nH]c(=S)n2C)c1,-51.8
8,COCCN1Cc2cccc(C(=O)NCc3cccnc3)c2C1=O,3.96
9,COc1ccc(O)c(CN2CCCC(C(=O)Nc3cccc(-n4cccn4)c3)C2)c1 (stereo not shown),-14.9
10,CC(=O)N=c1c(C#N)cc2c(=O)n3cccc(C)c3nc2n1CCCOC(C)C,-50.4
11,COc1ccc(CCN(C)CCC(=O)Nc2cc(C)ccc2C)cc1OC,-55.6
12,COc1ccc(-n2c(Cc3cccn3C)nnc2SCC(=O)Nc2ccccc2F)cc1,-53.7
13,CCCCCCn1cc(C(=O)OCC)c(=O)c2cc(F)c(F)cc21,-52.6
14,Cc1ccsc1C1NC(=O)c2ccccc2N1 (stereo not shown),5.58
15,O=C(Nc1ccc2c(c1)OC1(CCCC1)O2)C1CC1,3.79
16,CN(Cc1nc(-c2cnccn2)no1)Cc1cccc2ccccc12,-2.31
17,CC(=O)c1ccc(N2CCN(C(=O)C3CCCN3S(=O)(=O)c3cccc4nsnc34)CC2)cc1 (stereo not shown),-1.72
18,Cc1cccc(NC(=S)N(CCCN2CCCC2)Cc2cccn2Cc2ccc(Cl)cc2)c1,-71.8
19,CC(C)(C)C(=O)Cn1c(=O)n(-c2ccc(F)cc2F)c(=O)c2sccc21,4.28
20,O=C(CCn1c(=O)[nH]c2ccccc2c1=O)N1CCN(c2cccc(C(F)(F)F)c2)CC1,-43
21,[Cl-].c1ccc(C[n+]2cccc3c4ccccc4ccc32)cc1,-15
22,COc1ccccc1C1NC(=O)NC(C)=C1C(=O)OC1CCCCC1 (stereo not shown),6.66

row,Structure (SMILES),"hERG current change (%, negative = inhibition) at 10uM [%]"
1,C[NH+](C)CCCN1c2ccccc2Sc2ccc(Cl)cc21.[Cl-],-65.3
2,CCC(c1nnnn1Cc1ccccc1)N1CCN(C(=O)c2ccco2)CC1 (stereo not shown),-36.3
3,Cc1ccc(S(=O)(=O)Nc2cccc(C(=O)NCC(c3ccccc3)N(C)C)c2)cc1F (stereo not shown),-45.8
4,CCOc1ccc2nc(C)cc(Nc3cccc([N+](=O)[O-])c3)c2c1.Cl,-30.4
5,O=C(Nc1ccc(-n2cnnn2)cc1)C1CCCN1C(=O)NC1CCCCC1 (stereo not shown),-63.3
6,COc1ccc(-c2ccc(SCC(=O)c3ccccc3)nn2)cc1OC,-15.7
7,Cc1ccc2nc(/C(C#N)=C/c3ccc(O)c(O)c3)[nH]c2c1,7.82
8,Cc1sc2ncn(CC(=O)NCCCC(=O)N3CCN(c4ccccc4F)CC3)c(=O)c2c1C,-20.9
9,COc1cc(C=O)ccc1OCC(=O)N1CCOCC1,2.65
10,Cc1oc(-c2ccc(Cl)cc2)nc1CN1CCC(C(=O)NCCCN2CCCC2=O)CC1,-33.9
11,Cc1ccc(S(=O)(=O)NCc2ccc(C(=O)NCCN(Cc3ccccc3)C(C)C)cc2)cc1,-36.4
12,CCN(CC)C(=O)CSc1nc2cc(OC)c(OC)cc2c(=O)n1Cc1ccc(Cl)cc1,-77
13,CCCn1nc(C(=O)OCC(=O)Nc2cccc(OC)c2)c2ccccc2c1=O,3.96
14,CCNC(=O)N1CCCC(C(=O)c2ccc(OC)c(OC)c2)C1 (stereo not shown),20.8
15,CCN1CCC[C@H]1CNC(=O)c1c(O)c(Cl)cc(Cl)c1OC,-10.4
16,CCCCNC(=S)N/N=C1\CCCCc2ccccc21,-64.4
17,O=C(c1cccc(Cl)c1)N1CCN(Cc2ccccc2)CC1,-8.35
18,COc1cc(NC(=O)c2ccc(COCC(F)(F)F)o2)cc(OC)c1OC,-16.8
19,C[C@@H](C(=O)NCc1ccc(S(C)(=O)=O)cc1)[C@H]1C[C@]1(C)[C@H](NC(=O)OCc1ccccc1)c1ccccc1,-35.4
20,O=C(NC1CCCCC1)c1ccc2snnc2c1,12.8
21,O=C(Cc1ccc(Cl)cc1)Nc1cccc(S(=O)(=O)Nc2ccccc2F)c1,11.9
22,O=C(NCc1ccco1)C1CCN(S(=O)(=O)N2CCOCC2)CC1,-13.1

row,Structure (SMILES),"hERG current change (%, negative = inhibition) at 10uM [%]"
1,COc1ccc(C(=O)NC(=S)NCc2ccccc2)cc1,-0.211
2,CC(=O)N1CCN(C(=O)c2ccc3c(c2)OCCO3)CC1,10.9
3,Cn1cnc2cc(NCc3ccc(Cl)cc3)ccc21,-18.3
4,COc1ccc(N2C(=O)CC(N3CCN(c4nc5ccccc5s4)CC3)C2=O)cc1 (stereo not shown),-30.9
5,CN(C)CCOCCOc1ccc(Cl)cc1Br.O=C(O)C(=O)O,-42.6
6,COc1ccc(N(CC(=O)NC2CCCC2)S(=O)(=O)c2c(C)[nH]c(=O)[nH]c2=O)cc1,10.2
7,C=CCOC(Cn1ccnc1)c1ccc(Cl)cc1Cl (stereo not shown),-29.6
8,CC(C)(C)NCC(O)COc1cccc2[nH]c(=O)[nH]c12.Cl (stereo not shown),7.11
9,Cc1cc(Cl)c(OCCCSc2nc(C)cc(=O)[nH]2)c(Br)c1,-10.3
10,CCOC(=O)C1CCCN(c2c(NCCN3CCCCC3C)c(=O)c2=O)C1 (stereo not shown),5.47
11,Cc1cccc(NC(=O)c2cccc(S(=O)(=O)N(C)c3ccccc3)c2)n1,-28.7
12,Cc1ccc(S(=O)(=O)Nc2cccc(C(=O)NC3CCN(Cc4ccccc4)CC3)c2)cc1F,-80.6
13,Cl.O=C(CCS(=O)(=O)c1ccccc1)N(CCCN1CCOCC1)c1nc2ccccc2s1,-14.1
14,CCOC(=O)C1=C(C)NC(=O)CC1c1ccccc1 (stereo not shown),-0.777
15,O=C(CSc1ccc2c(c1)OCCO2)Nc1ccc(Cl)cn1,24.3
16,Cc1cccc(NS(=O)(=O)c2c(C)nc3scc(C)n3c2=O)c1,-65.2
17,COc1ccc(/C=C/C(=O)NCCCn2ccnc2)cc1,-30.9
18,CCN(CC)Cc1ccccc1CNC(=O)c1cccc(S(=O)(=O)Nc2ccc3c(c2)OCO3)c1,-71.3
19,C/C(=N\NC(=O)c1cccc(F)c1)c1cccc(NC(=O)c2ccc(F)cc2)c1,13
